Screening results: PubChem BioAssay, National Center for Advancing Translational Sciences (NCATS)
HT1080 IDH1KD tx = HT-1080 IDH1 knockdown cell toxicity (counter line); actives 2% (n = 360,000); AID 686971; HT-1080 IDH1 knockdown viability, ATP luminescence, 48 h; Potency, µM (series often up to 46.1 µM), for inactives: at the top dose activity, negative = toxicity, actives largely listed as cytotoxic;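 also: 0% = DMSO wells and -100% = cell-free medium wells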
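Luminescent ATP read-out (CellTiter-Glo, 10 min at room temperature) after 48 h compound exposure at 37 °C gave viability of IDH1-knockdown HT-1080 cells. Activity was normalised to DMSO and cell-free wells, then fitted as concentration-response curves.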
KB-V1 MDR tox = kills drug-selected multidrug resistant KB-V1 cells | KB-V1 MDR cells viability, CellTiter-Glo, 72 h | Potency, µM (top dose mostly 46.1 µM), most hits filed as cytotoxic | actives 3.4% (n = 400,000); also: % is scaled to controls: 0 for no effect and ±100 for the full control effect; nearly all actives have a fitted effect of over 60% in size
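Cytotoxicity toward P-gp-expressing KB-V1 cells was determined as loss of CellTiter-Glo luminescence after 72 h at 37 degrees C. Compounds were tested in quantitative HTS format across a concentration range, with curves fitted to normalized data.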
KB-3-1 tox = KB-3-1 parental cell cytotoxicity; KB-3-1 viability, CellTiter-Glo ATP luminescence, 72 h; Potency, µM (doses to about 46.1 µM), most hits filed as cytotoxic; actives 1.4% (n = 400,000); also: % is scaled to controls: 0 for no effect and ±100 for the full control effect; nearly all actives have a fitted effect of over 60% in size
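Viability of parental KB-3-1 cells, measured by CellTiter-Glo luminescence, followed a 72 h incubation at 37 °C with pinned compounds in phenol-red-free DMEM containing 10% FBS.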
HT1080NT lethal = kills 2HG-producing HT-1080-NT fibrosarcoma cells | actives 1.6% (n = 360,000) | Potency, µM (titrated, usually from 46.1 µM), without a hit: at the highest dose activity, negative = less viability, actives largely listed as cytotoxic | HT-1080-NT fibrosarcoma viability, CellTiter-Glo ATP luminescence, 48 h;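 also: NT is the 2HG producing partner of a matched IDH1 knockdown line; 0% = DMSO-treated cells and -100% = media-only wells without cells; nearly all actives have a fitted effect of over 55% in size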
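A 48-hour cytotoxicity screen used HT-1080-NT cells plated 2 hours before compound delivery. ATP-based CellTiter-Glo luminescence measured viability, normalized to DMSO and no-cell controls.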
SW480 rereplic = DNA re-replication induction in SW480 cells; SW480 DNA re-replication, Hoechst DNA content imaging, 48 h; AID 624297; Potency, µM (highest dose often 46.1 µM), for the others: top-dose re-replication activation, most hits filed as activators; actives 1.8% (n = 340,000); also: % of control where 0% means no effect; nearly all actives have a fitted effect of over 55% in size
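Image-based read-out: total Hoechst fluorescence of nuclei (405 nm excitation, 500-530 nm emission), with hits raising the fraction of high-intensity nuclei. SW480 colon cells incubated 48 hr with compounds at 37 C.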
MCF10A rereplic = induces DNA re-replication in MCF 10a normal breast cells; AID 624296; Potency, µM (highest dose often 46.1 µM), without a hit: at the highest dose activity, positive = re-replication, actives largely listed as activators; actives 2.9% (n = 350,000); MCF 10A DNA re-replication, Hoechst nuclear intensity, 48 h; also: % of control where 0% means no effect; nearly all actives have a fitted effect of over 50% in size
Starred values were filed as active, the others as inactive; i = inactive; ? = inconclusive; / = no result given; ! = a repeat was not active; [ ] = another dose, or the depositor's remark. An excerpt weighted towards active compounds, which were near 7.9% of everything screened. Calls follow the shape of the dose curve; as a rule, active = well fitted curve in the direction sought with a large enough effect; inconclusive = small, poorly fitted or top-dose-only effect, or another doubt; inactive = no such curve, though single readings can be large; an effect the other way counts as inactive or inconclusive. Potency is read from the fitted curve at half-maximal effect.

SMILES	HT1080 IDH1KD tx	KB-V1 MDR tox	KB-3-1 tox	HT1080NT lethal	SW480 rereplic	MCF10A rereplic
Cc1csc(NC(=O)Cc2coc3cc(C)c(C(C)C)cc23)n1	23µM*	?	?	?	?	?
Cc1c(C(=O)NCc2ccccn2)oc2ccccc12	-9%	i	i	9%[9.24 µM]	-1%	-8%
CCOC(=O)c1cc([N+](=O)[O-])cc([N+](=O)[O-])c1Sc1ncnc2nc[nH]c12	4.6µM*	?	?	4.6µM*	12µM*	?
Cc1cc2occ(CC(=O)NCc3cccs3)c2cc1C(C)C	-2%	21µM*	i	0%	-2%	6%
COc1ccc(-c2nc3cnccn3c2Nc2ccc(C)cc2)cc1	3%	i	i	-7%	5%	0%
O=S(=O)(c1ccc(Br)cc1)N1CCCN(Cc2cccc(F)c2)CC1	-1%	i	i	-1%	21µM*!	?
COc1ccc(-c2ccc3oc(-c4ccsc4)cc(=O)c3c2)cn1	11%	i	i	-4%	2.9µM*	1%
Cc1nc(Sc2nnnn2C2CC2)c2c(-c3ccccc3)csc2n1	/	i	?	/	/	/
N#CCC(=O)Nc1ccc(C(=O)OC(C(=O)Nc2ccc([N+](=O)[O-])cc2Br)c2ccccc2)cc1 (centres undefined)	-11%	i	i	-7%	-3%	-2%
CCOc1ccc(C2C(C(N)=O)=C(C)Nc3nc(SCc4ccccc4)nn32)cc1 (centres undefined)	/	i	i	/	/	/
CCn1nnnc1Sc1nc(C)nc2scc(-c3ccccc3)c12	/	i	13µM*	/	/	/
Cc1nc2ccccc2n1CC(=O)NC1CCCC1	-3%	i	i	4%	-3%	-16%
Cn1c(=O)[nH]c(=O)c2c1nc(SCCO)n2CCCc1ccccc1	-2%	?	i	-1%	-17%	?
O=C(NCc1ccccn1)C1CCCN(S(=O)(=O)c2cc(Cl)ccc2Cl)C1 (centres undefined)	5.8µM*	0.73µM*	?	5.8µM*	?	0.73µM*
Cc1cccc(NC(=S)NCc2ccc3c(c2)cc(C)n3C)c1C	-9%	i	?	-2%	?	13µM*
Cc1cccc(OCC(=O)Nc2ccc3c(c2)nc(CCNC(=O)c2ccco2)n3C)c1	/	i	i	/	/	/
O=S(=O)(c1ccccc1)c1nnn2c1nc(NCc1ccccc1)c1sccc12	/	i	i	/	/	/
CC(=O)Nc1nc(-c2ccc(Br)s2)cs1	-4%	i	i	-1%	-2%	2%
COc1nnc(-c2ccc(N3CCCCC3)c(NC(=O)c3ccc(Cl)cc3)c2)c2ccccc12	/	i	?	/	/	/
COc1ccc(-c2nnc(SCC(=O)NC3CCCCC3)nc2-c2ccc(OC)cc2)cc1	/	i	i	/	/	/
CC(=O)c1ccc(NS(=O)(=O)c2cc(-c3cnc(C4CC4)o3)ccc2C)cc1	?	?	?	21µM*	?	?
Cc1c(C(=O)NCc2ccc(F)cc2)sc(=O)n1Cc1ccccc1	1%	?	i	5%	/	/
O=C(COc1ccc(Cl)cc1)Nc1nc(-c2cccs2)cs1	-11%	i	i	-1%	-2%	13µM*
Cc1cc(=O)oc(C)c1C(=O)OCC(=O)c1ccccc1	12%	i	i	2%	8%	5%
OC(CNCCc1ccc(C(F)(F)F)cc1)COc1cccc2ccccc12 (centres undefined)	-11%	?	i	-27%	16µM*	21µM*
SMILES	HT1080 IDH1KD tx	KB-V1 MDR tox	KB-3-1 tox	HT1080NT lethal	SW480 rereplic	MCF10A rereplic
C=CCNC(=O)C1CC1(c1cccc(C)c1)c1cccc(C)c1 (centres undefined)	?	?	i	?	-20%	4%
COc1cccc(NC(=O)c2ccccc2Oc2ccccc2)c1	10%	i	i	11%	-22%	-1%
Cc1ccc(-c2nc(C#N)c(NCCN3CCCCC3)o2)cc1	-7%	23µM*	i	-10%	6%	2%
CC1(C(=O)NS(=O)(=O)c2ccc(Cl)s2)CCN1C(=O)Cc1ccc(Cl)cc1Cl (centres undefined)	0%	i	i	-1%	/	/
CCOC(=O)CN1C(c2ccc(O)cc2)Nc2ccc(Br)cc2C1c1ccccc1 (centres undefined)	?	?	?	16µM*	?	18µM*
NNC(=O)c1[nH]c2ccccc2c1-c1ccccc1	1.3µM*	i	?	?	9.2µM*	?
O=C(c1ccncc1)N1CCN(CCc2ccccc2)CC1	2%	i	i	-3%	?	18µM*
COc1cc2c(cc1OC)C(COc1ccc([N+](=O)[O-])cc1)N(C(C)=O)CC2 (centres undefined)	-20%	?	16µM*	?	-1%	-3%
Cc1cc(N2CCN(C(=O)Nc3ccc(F)cc3F)CC2)c2ccccc2n1	-3%	i	i	-1%	-5%	9%
CCOC(=O)N1CCN(C(=O)CN(c2cc(C)ccc2OC)S(=O)(=O)c2ccc(C)cc2)CC1	/	i	i	/	/	/
Cc1nc(Cl)c(C(=O)NC(=O)Nc2cccc(C(F)(F)F)c2)c(C)c1[N+](=O)[O-]	-22%	?	10µM*	-20%	?	18%
CN(C)c1ccc(CNc2nc3cc(-c4ccc(F)cc4)sc3c(=O)n2C)cc1	?	i	i	-19%	/	/
CCc1nonc1NC(=O)c1oc2cc(C)c(C)cc2c1C	-29%	i	i	?	0%	?
CCN(CC)C(=O)CSc1nnc(COc2ccc(OC)cc2)n1N	9%	i	i	12%	-1%	-4%
CC(SC#N)C(=O)C12CC3CC(CC(C3)C1)C2 (centres undefined)	16µM*	i	21µM*	?	?	18µM*
O=C(c1[nH]c2ccccc2c1Sc1ccc(Cl)cc1)N1CCCCC1	/	i	i	/	/	/
